The subject of assay [1] is Vero E6 infected with SARS-CoV-2. Description: morphology score (similarity to uninfected cells); higher = more like uninfected cells. To be noted: 24 h.
For assay [2] the test system is unchanged. Description: SARS-CoV-2 infection rate relative to infected DMSO; higher = more infection, active = 60 or less. Particulars: 24 h.

Turning to `C=C1C(=O)O[C@@H]2[C@H]3C(C)=CC[C@@]34O[C@@]4(C)CC[C@@H]12` [arglabin] (10 µM), the morphology score in assay [1] came out at 0.144. In addition, in assay [2], the SARS-CoV-2 infection rate is 68% (inactive).
For `Oc1ccc2[nH]cc(C3=CCNCC3)c2n1` (10 µM) the same measures were 0.00585 and 90% (inactive).
Taken in the same sequence, the figures for `O=C(O)c1ccc(N2N=C(Cc3ccccc3)/C(=C\c3ccc(-c4ccccc4F)o3)C2=O)cc1` (10 µM) were -0.0825 and 115% (inactive).
Regarding `O=C(O)CCNc1cc(N2CCc3ccccc3CC2)nc(-c2cccnc2)n1` (10 µM), in assay [1], the morphology score came to 0.165. In assay [2], the SARS-CoV-2 infection rate was 108% (inactive).
For `CC(=O)[O-].CC(=O)[O-].N.NC1CCCCC1.[Cl-].[Cl-].[Pt+4]` [satraplatin] (0.833333 µM) the same measures were 0.00101 and 104% (inactive).
For `COc1ccc2cc1Oc1ccc(cc1)C[C@H]1c3cc(c(OC)cc3CCN1C)Oc1c(OC)c(OC)cc3c1[C@H](C2)N(C)CC3` [tetrandrine] (10 µM) the same measures were 0.509 and 12% (active).
Taken in the same sequence, the figures for `O=C(CC1NCCCC1O)Cn1cnc2cc(Br)c(Cl)cc2c1=O` (stereo unspecified) [halofuginone] (0.833333 µM) were -0.082 and 99.5% (inactive).
Take `Cc1nc(=O)c2cc(CN(C)c3ccc(C(=O)N[C@@H](CCC(=O)O)C(=O)O)s3)ccc2[nH]1` [raltitrexed] (0.833333 µM): the morphology score in assay [1] was -0.207. The SARS-CoV-2 infection rate in assay [2] is 104% (inactive).
Taken in the same sequence, the figures for `Sc1ncnc2nc[nH]c12` [mercaptopurine] (0.833333 µM) were 0.0241 and 108% (inactive).
As for `CN1CCC(OC(c2ccccc2)c2ccccc2)CC1` [diphenylpyraline] (10 µM), the morphology score in assay [1] worked out at 0.291. Also, the SARS-CoV-2 infection rate in assay [2] is 82.5% (inactive).
Taken in the same sequence, the figures for `NC(=O)CN1CC(O)CC1=O` (stereo unspecified) [oxiracetam] (10 µM) were -0.00498 and 107% (inactive).
Consider `CCC1(C)CC(=O)NC(=O)C1` [bemegride] (10 µM), for which the morphology score in assay [1] is 0.0851. Further, the SARS-CoV-2 infection rate in assay [2] is 95.5% (inactive).
For `C[C@@H]1CN(CC(=O)Nc2ccc3c(c2)Cc2cccc(-c4cc(=O)cc(N5CCOCC5)o4)c2S3)C[C@H](C)O1` (10 µM) the same measures were 0.618 and 60% (active).
Taken in the same sequence, the figures for `CN(C)Cc1cccc(N=C(c2ccccc2)c2c(O)[nH]c3cc(C(=O)N(C)C)ccc23)c1` (10 µM) were -0.271 and 112% (inactive).
Taken in the same sequence, the figures for `COc1cc(C(=O)N(CC[C@H]2CCCN2C)C/C(C)=C/c2ccccc2F)cc(OC)c1OC` (racemic) (10 µM) were 0.055 and 108% (inactive).
For the molecule `CCCCCCCCCCCCCCCC(=O)OC[C@H](COP(=O)([O-])OCC[N+](C)(C)C)OC(=O)CCCCCCCCCCCCCCC` [colfosceril-palmitate] (10 µM), the morphology score in assay [1] stood at 0.152. Further, the SARS-CoV-2 infection rate in assay [2] was 103% (inactive).
In the case of `CNCCn1c(=O)c2cc(OC)c(OC)cc2c2cnc3cc4c(cc3c21)OCO4` (10 µM), the morphology score in assay [1] was -0.381. Moreover, in assay [2], the SARS-CoV-2 infection rate is 118% (inactive).
For `CC/C(=C(\c1ccccc1)c1ccc(OCCN(C)C)cc1)c1ccccc1` [tamoxifen] (0.833333 µM) the same measures were 0.135 and 95.5% (inactive).
For `CSc1ccc(C(=O)N[C@@H]2CCCC[C@@H]2NC(=O)CNC(=O)c2cc(C(F)(F)F)ccc2NC(=O)NC(C)C)cc1` (10 µM) the same measures were 0.07 and 93.5% (inactive).
Taken in the same sequence, the figures for `O=C(NCCN1CCCCC1)c1ccc(I)cc1` [N-[2-(piperidinylamino)ethyl]-4-iodobenzamide] (10 µM) were 0.317 and 91.5% (inactive).
`Nc1nc(N)c2nc(-c3ccccc3)c(N)nc2n1` [triamterene] (0.833333 µM) returned a morphology score in assay [1] of -0.174. The SARS-CoV-2 infection rate in assay [2] is 118% (inactive).
`Cc1ccnc(NC(=O)C(C)c2cccc(C(=O)c3ccccc3)c2)c1` (stereo unspecified) [piketoprofen] (10 µM): the morphology score in assay [1] is -0.109. The SARS-CoV-2 infection rate in assay [2] was 107% (inactive).
Taken in the same sequence, the figures for `CC(C)n1nnc2cc(C(=O)O)ccc21` (10 µM) were 0.0496 and 102% (inactive).
For `CC(CCc1ccccc1)NCC(O)c1ccc(O)c(C(N)=O)c1` (stereo unspecified) [labetalol] (10 µM) the same measures were -0.119 and 114% (inactive).
For `Cc1nc(-c2cccnc2)sc1C(=O)Nc1ccccc1-c1cn2c(CN3CCOCC3)csc2n1` (10 µM) the same measures were 0.215 and 98% (inactive).
The molecule `CNC(C)(C)Cc1ccccc1` [mephentermine] (10 µM) registered a morphology score in assay [1] of -0.196. The SARS-CoV-2 infection rate in assay [2] is 117% (inactive).
In turn, `CCOC(=O)n1ccn(C)c1=S` [carbimazole] (10 µM) returned a morphology score in assay [1] of 0.159. The SARS-CoV-2 infection rate in assay [2] is 99% (inactive).
In assay [1], `C[C@]12CCC(=O)C=C1CC[C@@H]1[C@@H]2CC[C@@]2(C)[C@H]1CC[C@]2(C)O` [17-alpha-Methyltestosterone] (10 µM) returned a morphology score of 0.0827. In addition, the SARS-CoV-2 infection rate in assay [2] is 108% (inactive).

These data come from the supplement of paper PMC13380429.
